Results from PubChem BioAssay (NCATS).
Inconclusive results are not listed. Where a call stands in place of a potency, no number is given. Activity calls are given as the source filed them. Calls come from the whole dose curve; as a rule, active = well fitted cell-killing curve with a large enough effect; inconclusive = small, poorly fitted or top-dose-only effect, or effect the other way; inactive = flat fitted curve, though single readings scatter.

The compounds below were run on C33A (assay: Primary qHTS to identify gynecologic anti-cancer compounds using libraries of approved drugs and bioactive compounds (AID 1345084; note: nearly all actives have a fitted effect of over 55% in size)). Details: Gynecologic cancer cell panel viability, ATPlite luminescence, 48 h; series mostly up to 57.5 µM.
Outline: (§1)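 In this quantitative HTS, cell killing is estimated from loss of ATP-dependent luciferase light. Cells see five compound concentrations over a 48 h exposure.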

Row | SMILES | Potency
1 | OCC1=CC[C@@H]2C=CO[C@@H](O[C@@H]3O[C@H](CO)[C@@H](O)[C@H](O)[C@H]3O)[C@H]12 | inactive
2 | CC[C@H]1OC(=O)C[C@@H](O)[C@H](C)[C@@H](O[C@@H]2O[C@H](C)[C@@H](O)[C@H](N(C)C)[C@H]2O)[C@@H](CCN2C[C@H](C)C[C@H](C)C2)C[C@@H](C)C(=O)/C=C/C(C)=C/[C@@H]1CO[C@@H]1O[C@H](C)[C@@H](O)[C@@H](OC)[C@H]1OC | inactive
3 | COc1cc(C2Oc3c(OC)cc(/C=C/C(=O)OC[C@H]4O[C@@H](OC(C)(C)C(=O)O)[C@H](O)[C@@H](O)[C@@H]4O)cc3C2CO)ccc1O (some centres not stated) | inactive
4 | CC(=O)OCCC(C)CCC1C(C)(O)CCC2C(C)(C)CCCC21C (configuration not stated) | inactive

What follows are compounds tested on CAOV3 in the same assay as above. Details: Gynecologic cancer cell panel viability, ATPlite luminescence, 48 h; series mostly up to 57.5 µM.
Outline: as §1

Row | SMILES | Potency | activity change, negative = cytotoxicity
5 | COc1c(OC2OC(CO)C(O)C(O)C2O)ccc(O)c1C(=O)OCc1ccccc1O[C@@H]1O[C@H](CO)[C@@H](O)[C@H](O)[C@H]1O (some centres not stated) | inactive | –
6 | CC1CCC2(C(=O)OC3OC(CO)C(O)C(O)C3O)CCC3(C)C(=CCC4C5(C)CC(O)C(O)C(C)(C(=O)O)C5CCC43C)C2C1(C)O (configuration not stated) | inactive | –
7 | CC(=O)O[C@@H]1[C@H]2[C@@H](OC(=O)c3ccccc3)[C@@H](C)C[C@]2(O)[C@H](OC(C)=O)[C@@]2(C)[C@@H]3CC(C)(C)C(=O)[C@]3(OC(C)=O)C[C@@]12C | inactive | –
8 | Cc1[nH]cnc1C1CCN(c2nc3cccc4c3n2CCC4=O)CC1 | inactive | –
9 | CN1CC[C@@H](NC(=O)Nc2ccc(C#N)cc2)C[C@@H]1c1nc2ccccc2[nH]1 | inactive | –
10 | CC1=C2C(=O)O[C@@H](c3ccoc3)[C@]2(C)CCC1 | inactive | –
11 | COc1ncc(-c2ccc3c(Nc4cc(Oc5cc(F)cc(F)c5)cc(C(=O)O)c4)c(S(=O)(=O)NC4CC4)cnc3c2)c(OC)n1 | inactive | –
12 | C=C1CCC(OC(C)=O)C2(C)CC3(O)OC(=O)C(C)=C3CC12 (configuration not stated) | inactive | –
13 | C=C1CC[C@H]2[C@@](C)(CCC[C@@]2(C)C(=O)O)[C@@H]1CCC(C)CCO (some centres not stated) | inactive | –
14 | CC1CCC2(C(=O)OC3OC(CO)C(O)C(O)C3O)CCC3(C(=O)O)C(=CCC4C5(C)CCC(OC6OC(C)C(O)C(O)C6O)C(C)(C)C5CCC43C)C2C1C (configuration not stated) | inactive | –
15 | CCC(C)/C=C(C)/C=C/C1=CC2=C(Cl)C(=O)C(C)(OC(C)=O)C(=O)C2=CN1C1CCCCN(C(CCC(N)=O)C(=O)O)C1=O (configuration not stated) | inactive | –
16 | CC(c1c[nH]c2ccccc12)C(O)C(=O)O (configuration not stated) | inactive | –
17 | CC(C)C(=O)c1cn(CC(=O)COc2ccc(Oc3ccccc3)cc2)c2ccc(C(=O)O)cc12 | inactive | –
18 | CC1=C(C)C(=O)OC(C(C)(O)C2CCC3C4CC=C5CC(OC6OC(COC7OC(CO)C(O)C(O)C7O)C(O)C(O)C6O)CC(O)C5(C)C4CCC32C)C1 (configuration not stated) | inactive | –
19 | CC(=O)OC[C@@]12[C@H](O)C[C@]3(C)C(=CCC4[C@@]5(C)CC[C@H](O[C@@H]6O[C@H](C(=O)O)[C@@H](O[C@@H]7O[C@H](CO)[C@@H](O)[C@H](O)[C@H]7O)[C@H](O)[C@H]6O[C@@H]6O[C@H](CO)[C@@H](O)[C@H](O)[C@H]6O)[C@](C)(CO)C5CC[C@]43C)[C@@H]1CC(C)(C)[C@@H](OC(C)=O)[C@@H]2O (some centres not stated) | – | 8.05% [at 11.6 µM] (inactive)
20 | CC12CCC3c4ccc(O)cc4CCC3C1CCC2OC1OC(C(=O)O)C(O)C(O)C1O (configuration not stated) | inactive | –
21 | COc1ccccc1-n1c(SCC(=O)Nc2nc3ccc(C)cc3s2)nc2c(c1=O)SCC2 | inactive | –
22 | CC1(C)CC[C@]2(C(=O)O[C@@H]3O[C@H](CO)[C@@H](O)[C@H](O)[C@H]3O)CC[C@]3(C)C(=CCC4[C@@]5(C)C[C@@H](O)[C@H](O)[C@@](C)(CO)C5CC[C@]43C)C2C1 (some centres not stated) | inactive | –
23 | C=CC1(C)C=C2C(=O)CC3C(C)(C)CCCC3(C(=O)O)C2(O)CC1 (configuration not stated) | inactive | –
24 | O=C(O)c1n[nH]c2c1C[C@H]1C[C@@H]21 | inactive | –
25 | COC(=O)C1=COC(O[C@@H]2O[C@H](CO)[C@@H](O)[C@H](O)[C@H]2O)/C(=C\COC(=O)c2ccc(OC3OC(CO)C(O)C(O)C3O)c(OC)c2)C1CC(=O)OCCc1ccc(O)cc1 (some centres not stated) | – | -8.27% [at 11.6 µM] (inactive)
26 | CC(=O)OC[C@@]12[C@@H](OC(C)=O)C[C@@H](C)[C@](C)([C@@H]3C[C@H]4C=CO[C@H]4O3)[C@H]1CCC[C@]21CO1 | inactive | –
27 | C=CC1(C)CC(OC(=O)C(=C)C(O)COC(C)=O)C(C(=C)C(=O)OC)C(O)C1C(=C)CO (configuration not stated) | inactive | –
